Source: PubChem BioAssay AID1619 (SRMLSC, 2009)
In all, about 220,000 compounds went through this assay and about 830 (0.38%) were called active.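 How the source made its calls: active means compound inhibiting the enzyme by more than half at any dose during confirmatory dose-response retesting; inconclusive means strong single-dose inhibitors picked by rank but not retested; inactive means the rest.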 These entries were drawn from the full list. Measured potencies and affinities stand elsewhere.

Each molecule was assayed against Leucine aminopeptidase (Plasmodium falciparum (isolate 3D7)) (UniProt Q8IL11) (assay: P. falciparum M17LAP inhibitors, primary screen, biochemical, fluorogenic H-Leu-NHMec substrate, 1536-well (AID 1619;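 further: plate controls were full reaction with DMSO carrier for no effect and no enzyme background for full effect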)). Conditions: recombinant M17LAP, H-Leu-NHMec fluorogenic kinetic assay; at 30 µM; hits give high values.
Leucine aminopeptidase (Plasmodium falciparum (isolate 3D7)), sequence (Q8IL11 whole entry, looked up): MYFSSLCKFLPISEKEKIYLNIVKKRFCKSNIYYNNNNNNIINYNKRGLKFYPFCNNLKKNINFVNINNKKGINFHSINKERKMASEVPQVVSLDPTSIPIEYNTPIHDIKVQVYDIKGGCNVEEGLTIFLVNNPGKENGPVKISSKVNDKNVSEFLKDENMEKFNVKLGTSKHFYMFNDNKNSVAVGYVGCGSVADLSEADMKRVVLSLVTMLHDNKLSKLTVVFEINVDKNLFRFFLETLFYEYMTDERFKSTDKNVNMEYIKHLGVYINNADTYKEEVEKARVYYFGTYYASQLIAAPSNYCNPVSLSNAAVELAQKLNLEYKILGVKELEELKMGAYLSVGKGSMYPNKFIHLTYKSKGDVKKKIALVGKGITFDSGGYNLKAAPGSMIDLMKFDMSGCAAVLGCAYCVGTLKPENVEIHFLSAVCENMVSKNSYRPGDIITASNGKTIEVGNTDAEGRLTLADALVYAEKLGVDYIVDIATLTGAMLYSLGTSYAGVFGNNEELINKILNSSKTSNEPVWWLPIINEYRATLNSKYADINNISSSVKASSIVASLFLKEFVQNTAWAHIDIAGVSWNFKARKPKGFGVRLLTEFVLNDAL

inhibition, inactive:
CSc1cccc(NC(=O)C2CCN(S(=O)(=O)c3ccc(F)cc3)CC2)c1 -0.52%
COc1cccc(C(=O)NCC2CCN(c3ccc(S(=O)(=O)N4CCOCC4)cc3)CC2)c1 4%
CN(C)S(=O)(=O)c1ccc(C(=O)NC(=O)CSc2ccccc2)cc1 6.97%
C/C(=N\NC(=O)C1=NNC(=O)C1C)c1cccs1 (configuration not stated) 24.2%
CC1=NNC(=O)C1CC(=O)N/N=C/c1ccc(C)o1 (configuration not stated) 5.16%
CC1=NNC(=O)C1CC(=O)N/N=C/c1ccncc1 (configuration not stated) -2.88%
CC1=NNC(=O)C1CC(=O)N/N=C/c1cccs1 (configuration not stated) 5.62%
Cc1ccc(/C=C/C(=O)NCCCc2ccccc2)cc1 -0.31%
CCc1ccccc1NC(=O)CC1S/C(=N\c2nccs2)N(CC)C1=O (configuration not stated) 0.04%
COc1ccc2cc(C)c(SCC(=O)Nc3cc(C)on3)nc2c1 -7.8%
COc1cc(NC(=O)CSc2nnc3c(C)cc4c(C)ccc(C)c4n23)c(C(=O)O)cc1OC 3.38%
CCc1cc2ccc(C)cc2nc1SCC(=O)Nc1c[nH]c(=O)[nH]c1=O 21.2%
CCc1ccc2c(c1)cc(C)c1nnc(SCC(=O)Nc3cc(OC)c(OC)cc3C(=O)O)n12 7.71%
Cc1ccc2cc(C)c(SCC(=O)Nc3ccc(S(=O)(=O)N4CCCC4)cc3)nc2c1 -14.9%
CCc1cc2ccc(C)cc2nc1SCC(=O)Nc1cc(C)on1 -2.5%
CCc1cc2cc3c(cc2nc1SCC(=O)Nc1cc(C)on1)OCO3 7.57%
CCc1cc2cc3c(cc2nc1SCC(=O)Nc1nccs1)OCO3 -1.06%
Cc1ccccc1OCCCCn1c(CO)nc2ccccc21 5.4%
CN(Cc1ccccc1)C(=O)Cn1c(=O)oc2cc(S(=O)(=O)NCc3ccccc3)ccc21 -8.79%
Nc1cc(=O)[nH]c(SCC(=O)Nc2ccc(S(=O)(=O)N3CCCCC3)cc2)n1 10.7%
CCOc1ccc(N2C(=O)CC(NCCc3ccncc3)C2=O)cc1 (configuration not stated) 3.75%
CN1CC(=O)N(CCOc2ccccc2)C1=O 5.27%
CN1CCN(c2ccccc2NC(=O)c2cccc([N+](=O)[O-])c2)CC1 -3.18%
C/C(=N/NC(=O)Cn1nc2ccccc2n1)c1ccc(F)cc1 13.8%
CC(C)c1nc(SCC(=O)N2CCCc3ccccc32)c2c(=O)n(C)c(=O)n(C)c2n1 -8.79%
Cc1c(CN2CCC(CO)(CC3CCCCO3)CC2)cnn1C (configuration not stated) -3.19%
Cc1ccc(OCC(=O)N2N=C(C(F)(F)F)CC2(O)C(C)(C)C)cc1C (configuration not stated) -0.9%
CCCCSc1nc(O)cc(=O)n1CC 16%
CCOC(=O)c1sc(NS(=O)(=O)c2ccccc2)nc1C 23.4%
Cc1ccc(S(=O)(=O)Nc2nc(C)c(C(=O)NN)s2)cc1 18.9%
Cc1ccc(C(=O)Nc2ccc(F)cc2)o1 7.81%
O=C(Nc1ccc2c(c1)OCCO2)NC1CCCCC1 53.6%
CC1=C(C)CC(C(=O)Nc2ccc3c(c2)OCO3)C(C(=O)O)C1 (configuration not stated) 8.14%
O=C(Nc1ccc2c(c1)OCCO2)C1CCC1 -5.9%
O=C(O)CCNc1ccc2c(c1)OCCO2 13.7%
O=C(O)CCCCCNS(=O)(=O)c1ccc2c(c1)OCCO2 -3.71%
O=C(Nc1ccc2c(c1)OCCO2)C1CC1c1ccccc1 (configuration not stated) -1.74%
O=C(c1cc(-c2ccc(F)cc2)on1)N1CCCc2ccccc21 1.4%
CCCCOCCCNC(=O)C1CCCCC1 -2.13%
C=CCn1cnc2c(nnn2-c2ccc(Cl)cc2)c1=O 1.25%
Cc1c(Cl)cccc1NC(=O)CSC(N)=O 3.23%
CCCCc1ccc(NC(=O)CC(C)=O)cc1 7.92%
Cc1c(Cl)cccc1NC(=O)CSCC(N)=O -1.74%
O=C(CSCc1cc(=O)[nH][nH]1)Nc1ccc(F)cc1 5.96%
O=C(Nc1ccc(F)cc1F)N1CCC(c2nc3ccccc3o2)CC1 2.14%
CCOCCCn1c(=S)[nH]c2cc(C(=O)NCC(OC)OC)ccc2c1=O 1.45%
Cc1cc(OCC(=O)N2CCOCC2)ccc1NC(=O)C1CCCCC1 5.24%
NC(=O)COC(=O)c1ccccc1OCc1ccccc1 13.1%
O=C(OCC(=O)N1CCN(C(=O)c2ccco2)CC1)c1ccccc1OCc1ccccc1 7.24%
CC(c1ccccc1)n1c(-c2cccs2)nc2c(c(=O)c3ccccc3n2C)c1=O (configuration not stated) 7.83%
CCOc1ccc(C(C(=O)Nc2ccc(F)cc2)N(C(=O)Cn2nnc3ccccc32)C2CC2)cc1 (configuration not stated) 6.8%
O=C(CN1CCCCC1)Nc1ccc(N2CCCCCC2)cc1 43.3%
O=C(CN1C(=O)C2C3C=CC(C3)C2C1=O)Nc1ccc(F)cc1 (configuration not stated) -2.69%
CC1CCC2(CC1)NC(=O)N(CC(=O)NC(=O)Nc1ccc3c(c1)OCCO3)C2=O (configuration not stated) 2.34%
O=C(CCN1C(=O)C2C3C=CC(C3)C2C1=O)Nc1ccc2c(c1)OCO2 (configuration not stated) -8.11%
O=C(CN1C(=O)NC2(CCCCC2)C1=O)Nc1ccc(N2CCOCC2)cc1 29.2%
CC1CCCCN1CC(=O)Nc1ccc(N2CCCCCC2)cc1 (configuration not stated) 37.6%
CC1CCCCC12NC(=O)N(CC(=O)Nc1ccc(N3CCOCC3)cc1)C2=O (configuration not stated) 22%
CC1CCC2(CC1)NC(=O)N(CC(=O)Nc1ccc3c(c1)CCC3)C2=O (configuration not stated) -3.16%
Cc1cccn2cc(CCNS(=O)(=O)c3cccc([N+](=O)[O-])c3)nc12 -1.3%
COCCn1c(N)c(N(Cc2ccccc2)C(=O)c2ccc(C#N)cc2)c(=O)[nH]c1=O 1.64%
Cc1nn(C)c(Cl)c1C(=O)NC(C(=O)O)c1ccccc1 (configuration not stated) -0.49%
